In experiment [1] the target is Cellular tumor antigen p53 (Homo sapiens) (UniProt P04637). Put plainly: Primary qHTS for small molecule compounds that upregulate eGFP-tagged delta133p53alpha (in N-terminal) cells. (AID 2060322). Further: nearly all actives have a fitted effect of over 75% in size.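 On activation: cells pre-induced with doxycycline then dosed without doxycycline; series mostly up to about 56 µM; 0% = DMSO vehicle and 100% = reference activator.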 The settings on record: NCI-H358 eGFP-delta133p53alpha fluorescence, 24 h; activation: active compounds read high. Put shortly: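 NCI-H358 cells pre-induced 24 h with 10 ng/ml doxycycline for eGFP-delta133p53alpha, plated dox-free and exposed 24 h at 37C to titrated compounds. Fixed, Hoechst-stained; gated GFP peak intensity by laser scanning cytometry, normalized to DMSO (0%) and 57.5 uM 5-azacytidine (100%).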
(In general: Quantitative high-throughput screening tests each substance at several concentrations.)

Experiment [2] in a line: BET inhibitor-based combinations targeting novel dependencies in MECOM-rearranged (r) AML: OCI-AML3 cell line (AID 2202232). Further: nearly all actives have a fitted effect of over 35% in size. The settings on record: Potency: OCI-AML3 viability. Put shortly:
(§1)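 Cells were plated at 500 per well and exposed to an 11-point dose series of each drug for 48 hr. Viability was measured by CellTiter-Glo luminescence, normalized to DMSO and empty-well controls, and summarized as AUC and per-cell-line Z-AUC.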

Experiment [3] can be described thus: BET inhibitor-based combinations targeting novel dependencies in MECOM-rearranged (r) AML: HNT-34 cell line (AID 2202234). Further: nearly all actives have a fitted effect of over 35% in size. Put shortly:
(§2)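 Activity is given as area under the curve and as Z-AUC, mean-centred within each cell line. It comes from 11-point dose curves normalized to DMSO and empty wells. CellTiter-Glo luminescence was read after 48 hr drug exposure of 500 cells/well.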

Experiment [4] can be described thus: BET inhibitor-based combinations targeting novel dependencies in MECOM-rearranged (r) AML: AML-191 cell line (AID 2202236; further: nearly all actives have a fitted effect of over 35% in size). Put shortly: as §1
A short description of experiment [5]: BET inhibitor-based combinations targeting novel dependencies in MECOM-rearranged (r) AML: AML-194 cell line (AID 2202237; further: nearly all actives have a fitted effect of over 40% in size). The method in brief: as §1
Experiment [6] is described as follows: BET inhibitor-based combinations targeting novel dependencies in MECOM-rearranged (r) AML: UCSD-AML1 cell line (AID 2202235). Further: nearly all actives have a fitted effect of over 40% in size. The method in brief: as §2
The nature of experiment [7]: BET inhibitor-based combinations targeting novel dependencies in MECOM-rearranged (r) AML: MV-4-11 cell line (AID 2202233). Further: nearly all actives have a fitted effect of over 45% in size. The method in brief: as §2

The structures appear in SMILES notation. Values joined by “and” are separate entries in the source; they are usually repeats but may differ in a detail not shown here. Equal entries are not always repeated. Records with an inconclusive call do not appear. Unmarked numbers belong to inactive results. Active and inactive are the calls of the source. The call rests on the fitted dose curve; in most records, active means well fitted curve in the direction sought with a large enough effect; inconclusive means small, poorly fitted or top-dose-only effect, or another doubt; inactive means no such curve, though single readings can be large; an effect the other way counts as inactive or inconclusive.
Potency means the concentration at half of the fitted maximal effect.

Sequence of Cellular tumor antigen p53 (Homo sapiens) (P04637 whole entry, looked up): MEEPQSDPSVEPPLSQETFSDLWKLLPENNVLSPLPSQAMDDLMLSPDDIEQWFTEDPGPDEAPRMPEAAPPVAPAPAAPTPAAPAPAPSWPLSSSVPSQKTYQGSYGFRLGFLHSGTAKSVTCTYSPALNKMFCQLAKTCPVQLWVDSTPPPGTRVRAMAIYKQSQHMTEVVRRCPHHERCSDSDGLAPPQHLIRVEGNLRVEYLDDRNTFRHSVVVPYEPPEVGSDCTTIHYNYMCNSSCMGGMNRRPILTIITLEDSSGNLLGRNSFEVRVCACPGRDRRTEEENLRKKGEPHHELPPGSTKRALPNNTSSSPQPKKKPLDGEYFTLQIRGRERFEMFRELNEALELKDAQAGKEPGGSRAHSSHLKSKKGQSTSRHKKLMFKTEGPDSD

As to `CC(C)(C)c1cnc(CSc2cnc(NC(=O)C3CCNCC3)s2)o1`, the Potency in experiment [1] was 0.968 µM (active); in experiment [2], 0.372 µM (active); in experiment [3], 0.235 µM (active); in experiment [4], 0.742 µM (active); in experiment [5], 0.742 µM (active).

Regarding `CCOC(=O)N1c2ccc(C(F)(F)F)cc2[C@@H](N(Cc2cc(C(F)(F)F)cc(C(F)(F)F)c2)C(=O)OC)C[C@H]1CC`, the activation in experiment [1] was -8.39%. In experiment [2], the Potency is 4.68 µM (active). Further, the Potency entry in experiment [3], in experiment [6], in experiment [4] and in experiment [5] was “inactive” in each case.

In the case of `CC(C)(C)OC(=O)CN(Cc1ccc(Cl)cc1)Cc1ccc([N+](=O)[O-])s1`, the activation in experiment [1] was -41.8%. In addition, the figures for the Potency in experiment [2] and in experiment [7] were 7.42 µM (active) and 18.6 µM (active), respectively. Further, the Potency entry in experiment [4] and in experiment [5] was “inactive” each time.

In the case of `COc1ccc(-c2cc(=O)c3c(O)cc(O)cc3o2)cc1O`, the activation in experiment [1] is 29.3%. Besides, the Potency in experiment [7] is 5.25 µM (active).

In the case of `Oc1c(Cl)cc(Cl)c2cccnc12`, the activation in experiment [1] was 16.4% and -7.96%. For the same molecule, the Potency in experiment [2] was 16.6 µM (active); in experiment [3], 4.17 µM (active); in experiment [6] it was 5.25 µM (active); in experiment [4], 8.33 µM (active); in experiment [5], 8.33 µM (active).

In the case of `O=c1cc(-c2ccccc2)oc2cc(O)c(O)c(O)c12`, the activation in experiment [1] was -1.25%. Besides, the Potency in experiment [2] was 7.42 µM (active); in experiment [4] it was 18.6 µM (active).

`COc1cc2c(cc1Cc1cccc(Cl)c1F)c(=O)c(C(=O)O)cn2[C@H](CO)C(C)C`: the activation in experiment [1] was -15%. The Potency in experiment [2] is 16.6 µM (active); in experiment [3] it was 3.72 µM (active); in experiment [4], 9.34 µM (active); in experiment [5], 8.33 µM (active).

As for `CC(C)Cn1cnc2c(N)nc3ccccc3c21`, the activation in experiment [1] is -10% and 13.9%. For the same molecule, the Potency result in experiment [2], in experiment [3], in experiment [6] and in experiment [5] was “inactive” in each case.

Consider `O=C1NC(=O)C(c2c[nH]c3ccccc23)=C1c1c[nH]c2ccccc12`, for which the values for the Potency in experiment [1] and in experiment [7] were 27.3 µM (active) and 2.63 µM (active), respectively.

Turning to `CCn1c(-c2nonc2N)nc2cnc(Oc3cccc(NC(=O)c4ccc(OCCN5CCOCC5)cc4)c3)cc21`, the activation in experiment [1] was -20.5%. Moreover, the Potency in experiment [7] is 0.332 µM (active).

Regarding `O=C(O)Cc1cccc(OCCCN(Cc2cccc(C(F)(F)F)c2Cl)CC(c2ccccc2)c2ccccc2)c1`, in experiment [1], the activation is 4.75%. Besides, in experiment [7], the Potency is 20.9 µM (active).

On to `CNC(=O)c1cc(COc2nnc(Nc3ccc(Cl)cc3)c3ccoc23)ccn1`, for which the activation in experiment [1] is -2.64%. For the same molecule, the Potency result in experiment [2], in experiment [4] and in experiment [5] was “inactive” each time.

As for `CN1C(=O)C[C@H](C(=O)N[C@@H](Cc2cnc[nH]2)C(=O)N2CCC[C@@H]2C(N)=O)NC1=O`, in experiment [1], the activation is 8.59%. The Potency in experiment [2] is 18.6 µM (active); in experiment [4], 20.9 µM (active). Moreover, the Potency entry in experiment [6] and in experiment [5] was “inactive” throughout.

`Nc1ncnc2c1ncn2[C@@H]1O[C@H](CO)[C@@H](O)[C@@H]1O`: the activation in experiment [1] was 23.2%. The Potency result in experiment [2], in experiment [7], in experiment [4] and in experiment [5] was “inactive” throughout.

In the case of `C#CCN[C@@H]1CCc2ccccc21`, in experiment [1], the activation is -13.4% and -11.3%. The Potency entry in experiment [7], in experiment [3], in experiment [6], in experiment [4] and in experiment [5] was “inactive” in each case.

For `Cc1cc(C2CCCCC2)n(O)c(=O)c1`, the activation in experiment [1] is 25.4%. The Potency in experiment [2] is 10.5 µM (active); in experiment [3], 10.5 µM (active); in experiment [6] it was 16.6 µM (active); in experiment [4], 11.8 µM (active); in experiment [5], 10.5 µM (active).

Regarding `C[C@@H]1C[C@H]2[C@@H]3CCC4=CC(=O)C=C[C@]4(C)[C@@]3(Cl)[C@@H](O)C[C@]2(C)[C@@]1(OC(=O)c1ccco1)C(=O)CCl`, the activation in experiment [1] was 19.9%. Moreover, the Potency in experiment [7] was 23.5 µM (active).

In the case of `COc1ccc(-c2ccc3c(N4CCOCC4)nc(N4C[C@@H](C)O[C@@H](C)C4)nc3n2)cc1CO`, the figures for the Potency in experiment [1], in experiment [7] and in experiment [3] were 21.7 µM (active), 1.05 µM (active) and 0.934 µM (active), respectively.

With `Cc1ccc(C(=O)Nc2cccc(C(F)(F)F)c2)cc1Nc1nc(-c2cccnc2)nc2c1cnn2C`, in experiment [1], the activation is 9.99%. Besides, the Potency was 8.33 µM (active) in experiment [2], 9.34 µM (active) in experiment [3], 8.33 µM (active) in experiment [4] and 10.5 µM (active) in experiment [5].

For the molecule `C#Cc1cccc(Nc2ncnc3cc(OCCOC)c(OCCO)cc23)c1`, in experiment [1], the activation is 34%. The Potency in experiment [7] is 2.63 µM (active); in experiment [3], 2.63 µM (active); in experiment [6], 13.2 µM (active); in experiment [4], 16.6 µM (active).

As to `COc1cc2ncnc(Nc3cc(Br)c(O)c(Br)c3)c2cc1OC`, the activation in experiment [1] was 26.5%. In addition, the results for the Potency in experiment [7], in experiment [3] and in experiment [6] were 7.42 µM (active), 18.6 µM (active) and 26.3 µM (active), respectively.

In the case of `C=C1C(=O)OC(CCCCCCCC)C1C(=O)O` (stereo not drawn), the activation in experiment [1] is -0.0763%. Also, the Potency entry in experiment [7], in experiment [3], in experiment [6], in experiment [4] and in experiment [5] was “inactive” in each case.

Consider `CC(=O)Oc1ccccc1C(=O)Nc1ncc([N+](=O)[O-])s1`, for which the activation in experiment [1] was -2.09% and 33.3%. Further, the Potency in experiment [2] was 18.6 µM (active); in experiment [4], 20.9 µM (active).

`Cn1c(Nc2ccc(C(F)(F)F)cc2)nc2cc(Oc3ccnc(-c4ncc(C(F)(F)F)[nH]4)c3)ccc21`: the activation in experiment [1] was 0.151%. Besides, the Potency in experiment [2] was 2.95 µM (active); in experiment [3], 0.332 µM (active); in experiment [6], 0.833 µM (active); in experiment [4] it was 0.833 µM (active).

`CC(=O)OC1C(C)OC(Oc2c(-c3ccc(O)cc3)oc3cc(O)cc(O)c3c2=O)C(O)C1OC(C)=O` (stereo not drawn): the activation in experiment [1] was 34.7%. In addition, the Potency entry in experiment [2], in experiment [3], in experiment [6], in experiment [4] and in experiment [5] was “inactive” each time.

The values above are taken from PubChem BioAssay (NCATS).
